The record followed here is the supplement of paper PMC7530171.

Structures can show the parent of a compound that is named as a salt. ± gives the standard deviation.

The subject of this assay is THP-1. Description: THP-1 cell loss relative to DMSO control; higher = more host cell loss (toxicity); extreme values may be limits of the assay. The conditions noted are these: 10 µM; 4 days; infection: M. tuberculosis H37Rv. Here is the method:
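OICR kinase inhibitor library screened in duplicate at 10 uM against M. tuberculosis-infected THP-1 macrophages, 4 days at 37 C. THP-1 cell loss (cytotoxicity or loss of adherence) was quantified from Hoechst-stained nuclei counts by high-content imaging and normalised to the 1% DMSO control; 100 = complete loss of host cells.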
With `O=C(NOCC1CC1)c1cc(Br)c(F)c(F)c1Nc1ccc(I)cc1Cl`, the THP-1 cell loss worked out at 55.1 ± 9.2%. `COC(=O)c1ccc2c(c1)NC(=O)/C2=C(\Nc1ccc(N(C)C(=O)CN2CCN(C)CC2)cc1)c1ccccc1` came in with a THP-1 cell loss of 10.48 ± 0.013%.

With `Cn1cc(C2=C(c3cn(CCCSC(=N)N)c4ccccc34)C(=O)NC2=O)c2ccccc21` [Ro-31-8220 mesylate], the THP-1 cell loss was determined as 100%. `O=Nc1c(-c2c(O)[nH]c3cc(Br)ccc23)[nH]c2ccccc12` [6-bromoindirubin-3'-oxime] returned a THP-1 cell loss of 100%. For `CN(C)CCOc1cc(-c2cn[nH]c2)ccc1NC(=O)C1COc2ccccc2O1` (stereo unspecified), the THP-1 cell loss came to 0%. The result for `COc1cc2ncnc(Nc3ccc(Cl)cc3F)c2cc1OC` reads 0.676 ± 0.63%. For the compound `O=S(=O)(Nc1ccccn1)c1ccc(N=Cc2c(O)[nH]c3ccc4ncsc4c23)cc1`, the THP-1 cell loss was 100%. The compound `CC[C@H](CO)Nc1nc(NCc2ccccc2)c2ncn(C(C)C)c2n1` [Roscovitine] showed a THP-1 cell loss of 53.5 ± 2.5%.

In turn, `C[C@@H]1CN(CC(=O)Nc2ccc3c(c2)Cc2cccc(-c4cc(=O)cc(N5CCOCC5)o4)c2S3)C[C@H](C)O1` registered a THP-1 cell loss of 100%.

For `CC(C)[C@H](CO)Nc1nc(Nc2ccc(C(=O)O)c(Cl)c2)c2ncn(C(C)C)c2n1` [Purvalanol B], the THP-1 cell loss came out at 1.78 ± 2.5%. Compound `Nc1ccc(C(=O)Nc2cccc(-c3nc(N4CCOCC4)c4oc5ncccc5c4n3)c2)cn1` showed a THP-1 cell loss of 43 ± 2.2%. Under `CC#CC(=O)Nc1ccc2ncnc(Nc3cccc(Br)c3)c2c1` stands 89.6 ± 15%; under `CS(=O)(=O)N1CCN(Cc2cc3nc(-c4cccc5[nH]ncc45)nc(N4CCOCC4)c3s2)CC1` [GDC-0941 bismesylate], 38 ± 2.2%.

`COc1cc2ncn(-c3cc(OCc4ccccc4C(F)(F)F)c(C(N)=O)s3)c2cc1OC` gave a THP-1 cell loss of 12.2 ± 11%. `CCCCCCCCCCCCCCCCn1cc[n+](Cc2ccccc2)c1C` registered a THP-1 cell loss of 100%. Regarding `N#C/C(=C\c1ccc(O)c(O)c1)C(=O)Nc1ccccc1`, the THP-1 cell loss came out at 9.72 ± 2.5%. As for `Nc1ncnc2c1c(I)cn2[C@@H]1O[C@H](CO)[C@@H](O)[C@H]1O` [5-Iodotubercidin], the THP-1 cell loss is 100%.

The compound `CC(=O)c1c(C)c2cnc(Nc3ccc(N4CCNCC4)cn3)nc2n(C2CCCC2)c1=O` returned a THP-1 cell loss of 30.5 ± 8.2%. Under `Cc1cc(Nc2cc(N3CCN(C)CC3)nc(Sc3ccc(NC(=O)C4CC4)cc3)n2)n[nH]1` stands 22.3 ± 16%; under `C=CC(=O)Nc1cccc(Oc2nc(Nc3ccc(N4CCN(C)CC4)cc3OC)ncc2Cl)c1`, 42.4 ± 7.4%; under `Oc1cc(-c2nc(-c3ccccc3)[nH]c2-c2ccncc2)ccc1Cl`, 100%.
